A selection: hits, their analogues and other compounds. The true share with any hit is near 3.3%.
rCAG RNA binder: binds r(CAG) RNA repeats; r(CAG) RNA repeat, TO-PRO-1 dye displacement fluorescence; inhibition, % at 3 µM; 1.3% of 370,000 active; AID 651821;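 active = inhibition above the plate cutoff, the mean of all test compounds on that plate plus 3 SD, cut at about 35% in these data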;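 also: higher means more dye released from RNA so lower well fluorescence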
PRMT1 FP inh: PRMT1 (human) inhibition, primary screen | Q99873 | recombinant PRMT1, activity-based probe fluorescence polarization | inhibition, % at 2.79 µM | 1.3% of 370,000 active | AID 652257;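 active = inhibition above about 21% made by adding two undisclosed values, limit read from the data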
Target sequence (Q99873 whole entry, looked up): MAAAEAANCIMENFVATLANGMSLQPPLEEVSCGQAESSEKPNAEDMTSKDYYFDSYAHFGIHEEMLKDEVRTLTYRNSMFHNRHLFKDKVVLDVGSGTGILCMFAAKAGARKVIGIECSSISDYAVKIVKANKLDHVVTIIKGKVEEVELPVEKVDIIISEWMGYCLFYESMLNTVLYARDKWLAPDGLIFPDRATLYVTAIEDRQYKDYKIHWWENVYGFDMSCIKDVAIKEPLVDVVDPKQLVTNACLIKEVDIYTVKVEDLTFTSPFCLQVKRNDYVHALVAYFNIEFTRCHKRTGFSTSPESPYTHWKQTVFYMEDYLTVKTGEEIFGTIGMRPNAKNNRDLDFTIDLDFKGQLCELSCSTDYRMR
ABHD5 PLIN5 PPI: blocks binding of human ABHD5 to perilipin-5 | inhibition, % at 4 µM | Q00G26+Q8WTS1 | Split G. princeps luciferase complementation, luminescence, 4 h | 0.78% of 360,000 active | AID 602281;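 active = inhibition above the mean inhibition across every tested compound plus 3 SD, cut at about 22% in these data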
NOD2-RIPK2 inh: blocks binding of human NOD2 to RIPK2 | O43353 | CHO BLA complementation NOD2-RIPK2, CCF4 ratio | inhibition, % at 4.98 µM | 0.38% of 360,000 active; in the data active = inhibition above about 21%
TLR4 MyD88 comp: blocks binding of human TLR4 to MyD88; AID 861; 0.18% of 200,000 active; inhibition, % at 8.4 µM; HeLa CL3-4 TLR4/MyD88 BLA complementation, FRET ratio; in the data active = inhibition above about 25%
TLR9-MyD88 inh: TLR9-MyD88 interaction inhibition; Q9NR96+Q99836; CHO BLA complementation TLR9-MyD88, CCF4 FRET ratio; inhibition, % at 4.98 µM; 0.21% of 340,000 active; AID 504734;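 active = inhibition above the mean over all tested compounds plus 3 SD, cut at about 21% in these data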
rCAG bind conf: r(CAG) RNA repeat binding, confirmation | shares compounds with rCAG RNA binder | TO-PRO-1 dye displacement fluorescence | inhibition, % at 3 µM | 70% of 4,300 active | AID 652065;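 active = inhibition above a per-plate cutoff, the mean inhibition of sample wells plus 3 SD, cut at about 35% in these data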;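 also: loss of TO-PRO-1 fluorescence as compound displaces dye from 1x1 AA loop RNA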
DNA CAG counter: DNA CAG dye complex inhibition counter-screen | shares compounds with rCAG RNA binder | d(CAG) DNA oligo TO-PRO-1 dye displacement, fluorescence | inhibition, % at 3 µM | 94% of 4,300 active | AID 652068;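 active = inhibition above its plate's cutoff, the mean test-well inhibition plus 3 SD, cut at about 4.8% in these data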;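 also: hits displace the dye from DNA and so lower well fluorescence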
Of the large screens only hits and unclear results are named; the others gave an inactive call (follow-up assays come after a bar, where shown).

Cc1ccc2nc(N3C(=O)C(O)=C(C(=O)c4ccc(C)o4)C3c3cccc(O)c3)sc2c1 (centres undefined)	rCAG RNA binder 70 | rCAG bind conf 69 | DNA CAG counter 33
Cc1nc2ccc(S(=O)(=O)NCC(=O)NCc3cccs3)cc2s1	none (no result: ABHD5 PLIN5 PPI, NOD2-RIPK2 inh, TLR4 MyD88 comp, TLR9-MyD88 inh)
O=C(NC(C(=O)N/N=C/c1cccc2ccccc12)c1n[nH]c(=O)c2ccccc12)c1ccccc1 (centres undefined)	none
CC1=C(C(=O)Nc2ccccc2C(F)(F)F)C(c2sccc2C)NC(=S)N1 (centres undefined)	none
CC(C)CSC1=NSC2=NC(=O)/C(=C\c3ccccc3)C(=N)N12	rCAG RNA binder 76 | rCAG bind conf 39 | DNA CAG counter 9.9
O=C(O)CSCC(=O)N(Cc1ccccc1)c1nc(-c2ccccc2)c(-c2ccccc2)s1	rCAG RNA binder 68 (no result: TLR4 MyD88 comp) | rCAG bind conf 86 | DNA CAG counter 54
Cc1ccc(N/N=C(\C#N)C(=O)c2ccsc2)cc1	none (no result: TLR4 MyD88 comp)
O=c1nc2ccc(Cl)cn2c2ccc(S(=O)(=O)N3CCCCC3)cc12	rCAG RNA binder 41 (no result: TLR4 MyD88 comp) | rCAG bind conf inactive | DNA CAG counter 4.4
CN1C2=N[C@@H](c3ccc4c(c3)OCO4)CC(=O)N2/C(=C\c2ccccc2)[C@@H]1c1ccccc1	none (no result: rCAG RNA binder, ABHD5 PLIN5 PPI, NOD2-RIPK2 inh, TLR4 MyD88 comp, TLR9-MyD88 inh)
O=C(NC(C(=O)N/N=C/c1cc([N+](=O)[O-])ccc1O)c1n[nH]c(=O)c2ccccc12)c1ccccc1 (centres undefined)	rCAG RNA binder 84.2 (no result: TLR4 MyD88 comp) | rCAG bind conf 66.4 | DNA CAG counter 28.1
CC(C)(C)c1ccc(S(=O)(=O)NC(=O)C2(C)CCN2C(=O)C2(c3ccccc3)CC2)cc1 (centres undefined)	rCAG RNA binder 47 (no result: TLR4 MyD88 comp, TLR9-MyD88 inh) | rCAG bind conf 40 | DNA CAG counter 10
CC(=O)C1(C(=O)NC2CCCC2)CC(c2ccccc2C(F)(F)F)=NO1 (centres undefined)	none (no result: ABHD5 PLIN5 PPI, NOD2-RIPK2 inh, TLR4 MyD88 comp, TLR9-MyD88 inh)
O=C(O)c1ccccc1NS(=O)(=O)c1cccc(NS(=O)(=O)c2cc(Br)ccc2Br)c1	rCAG RNA binder 69 (no result: TLR4 MyD88 comp) | rCAG bind conf 61 | DNA CAG counter 22
Cc1nc(C)c(-c2csc(Nc3ccc(O)c(C(=O)O)c3)n2)s1	rCAG RNA binder 35 (no result: TLR4 MyD88 comp) | rCAG bind conf inactive | DNA CAG counter 6.2
COC(=O)c1ccc2c(c1)C(=O)/C(=C/c1ccc(C)cc1)O2	none
Cc1ccc(N=Nc2c(O)[nH]c(=O)[nH]c2=O)cc1S(=O)(=O)Nc1ccc(Br)cc1	rCAG RNA binder 36 (no result: TLR4 MyD88 comp) | rCAG bind conf inactive | DNA CAG counter 11
Cc1ccc2cc(CN(Cc3nnnn3Cc3ccco3)CC3CCCO3)c(=O)[nH]c2c1C (centres undefined)	none
Cc1cccc(N(CC(=O)N/N=C/c2ccc(C(=O)O)cc2)S(=O)(=O)c2ccccc2)c1C	rCAG RNA binder 49 (no result: TLR4 MyD88 comp, TLR9-MyD88 inh) | rCAG bind conf inactive | DNA CAG counter 11
COc1ccc(NS(=O)(=O)c2ccc(O)c(NC(=O)c3ccc(S(=O)(=O)N4CCCC4)cc3)c2)cc1	rCAG RNA binder 74 (no result: TLR4 MyD88 comp) | rCAG bind conf 50 | DNA CAG counter 18
COc1cc(CNc2ncn[nH]2)ccc1OCc1cccc(C)c1	none
CC(C)Oc1ccc(F)cc1-c1cc(C(=O)NCc2ccc(F)cc2)[nH]n1	none (no result: TLR4 MyD88 comp, TLR9-MyD88 inh)
CCC(CO)Nc1cccc2c1S(=O)(=O)N(Cc1cn(Cc3ccc(Cl)cc3)nn1)Cc1ccccc1O2 (centres undefined)	none (no result: ABHD5 PLIN5 PPI, NOD2-RIPK2 inh, TLR4 MyD88 comp, TLR9-MyD88 inh)
CCCCCCCCCCS(=O)(=O)N/N=C/c1ccc([N+](=O)[O-])cc1	rCAG RNA binder 42 | rCAG bind conf 52 | DNA CAG counter 16
CC(=O)OC[C@]1(OC(C)=O)C[C@@]23CC[C@H]4[C@@](C)(CCC[C@@]4(C)C(=O)O)[C@@H]2CC[C@@H]1C3	none
CCN(CC)S(=O)(=O)c1cc(NS(=O)(=O)c2cccc(Cl)c2Cl)ccc1C	rCAG RNA binder 41.7 | rCAG bind conf 40.6 | DNA CAG counter 11.9
COc1ccc(Nc2nc(-c3ccccc3O)nc3ccccc23)cc1	rCAG RNA binder 38 (no result: TLR4 MyD88 comp) | rCAG bind conf inactive | DNA CAG counter 6.9
CS(=O)(=O)Nc1ccc(C(=O)CC(=O)Nc2ccc([N+](=O)[O-])cc2)cc1	rCAG RNA binder 37 (no result: TLR4 MyD88 comp) | rCAG bind conf inactive | DNA CAG counter 9.4
O=C(O)c1cccc(-n2cccc2/C=C2/NC(=O)N(c3ccc(Cl)cc3)C2=O)c1	rCAG RNA binder 72, PRMT1 FP inh 32 | rCAG bind conf 69 | DNA CAG counter 30
CCNC(=O)C1(C)CCCN(C(=O)c2cccnc2Oc2ccccc2)C1 (centres undefined)	none (no result: TLR4 MyD88 comp, TLR9-MyD88 inh)
O=c1c2c3c(sc2nc(NCCO)n1Cc1ccco1)CCCCC3	none
COc1ccc(N)c2c1C(=O)c1ccccc1C2=O	none
COc1ccc(OC)c(S(=O)(=O)Nc2cc3c4c(c2)C(C)C(=O)N4CCC3)c1 (centres undefined)	none (no result: TLR4 MyD88 comp)
COC(=O)[C@H](CC(C)C)NC(=O)c1cc2c(cn1)[nH]c1ccccc12	none (no result: TLR4 MyD88 comp)
O=C(O)c1ccccc1-c1ccccc1C(=O)Nc1ccc2oc(=O)c3ccccc3c2c1	rCAG RNA binder 51 (no result: TLR4 MyD88 comp) | rCAG bind conf 51 | DNA CAG counter 14
C=C(CCO)C1=CCN(S(=O)(=O)C(C)(C)C)[C@H]1CCO	none (no result: TLR4 MyD88 comp)
N#C/C(=N\Nc1cccc(Cl)c1)C(=O)c1ccccc1	rCAG RNA binder 73 | rCAG bind conf 44 | DNA CAG counter 11
CCCCNC(=O)C(NC(=O)c1ccccc1)C(=O)c1ccccc1 (centres undefined)	none (no result: TLR4 MyD88 comp, TLR9-MyD88 inh)
FC(F)(F)c1cc(Cl)c2nc(-c3cccc(Cl)c3)c(Cc3cccc(Cl)c3)n2c1	none (no result: TLR4 MyD88 comp, TLR9-MyD88 inh)
Cc1ccc(Nc2nnc(SC/C(O)=C(\C#N)c3nc4ccccc4[nH]3)s2)c(C)c1	rCAG RNA binder 39 | rCAG bind conf 41 | DNA CAG counter 16
CC(C)=CCc1c(O)cc2oc3c(CC=C(C)C)c(O)c(O)c(CC=C(C)C)c3c(=O)c2c1O	rCAG RNA binder 72 (no result: TLR4 MyD88 comp) | rCAG bind conf 67 | DNA CAG counter 47
NS(=O)(=O)c1ccc(N=Nc2c(O)c(C(=O)O)cc3ccccc23)cc1	rCAG RNA binder 46 (no result: TLR4 MyD88 comp) | rCAG bind conf 48 | DNA CAG counter 26
Cc1cc2nc(C3CCCCC3)c(Cc3cccc(F)c3)n2c(C)c1Br	none (no result: TLR4 MyD88 comp, TLR9-MyD88 inh)
CC1(C(=O)NS(=O)(=O)c2ccc(Cl)cc2)CCN1C(=O)C1(c2ccccc2)CCCC1 (centres undefined)	rCAG RNA binder 50 (no result: TLR4 MyD88 comp, TLR9-MyD88 inh) | rCAG bind conf 40 | DNA CAG counter 12
